For one experiment, the target named is Albumin (Bos taurus) (UniProt P02769). Nature of the experiment: compounds binding labelled BSA control protein – biochemical, small-molecule microarray, Alexa647 label, 635/667 nm fluorescence, artefact control for SMM control protein annotation, profiling panel (AID 1118).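 Also: score merges 667 nm emission intensity and signal-to-noise per printed compound spot.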 As to conditions: BSA-A647 binding, fluorescence 635 nm, higher = more signal.
A short description of experiment [1]: probe aXIP binding to arrayed compounds – biochemical, NeuroSMM set, 635/667 nm fluorescence, primary screen (AID 1119).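 Also: probe is the protein aXip251-270 applied at 1 µg/mL to compound-printed slides; binding of probe to printed compounds measured as 667 nm fluorescence plus signal to noise.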 The settings on record: small-molecule microarray, higher = more signal, called active from +8 up or from −8 down.
Experiment [2] is described as follows: probe aNOTCH3 binding on compound microarray – biochemical, small-molecule microarray, 635/667 nm fluorescence, primary screen (AID 1120).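 Also: probe is a biotin-tagged antibody raised against NOTCH3 rather than NOTCH3 protein; score merges spot fluorescence near 667 nm with spot signal to noise.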 As to conditions: higher = more signal.
Experiment [3] can be described thus: probe aNOTCH2 binding on compound microarray – biochemical, small-molecule microarray, 635/667 nm fluorescence, primary screen (AID 1121).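 Also: score merges feature fluorescence read at 667 nm with its signal to noise.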 The settings on record: higher = more signal.
The target of experiment [4] is Carbonic anhydrase 2 (Homo sapiens) (UniProt P00918). Nature of the experiment: compounds binding carbonic anhydrase 2 – biochemical, small-molecule microarray, Alexa647-labelled CAII, profiling panel (AID 1122). The settings on record: CAII-A647 binding fluorescence, higher = more signal.
The nature of experiment [5]: COS7 lysate on small-molecule microarray, probe aHis, 635 nm (AID 1123).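 Also: z-score combines 667nm fluorescence intensity with signal-to-noise per printed compound spot.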 As to conditions: COS7 cell lysate, fluorescence, higher = more signal.
A short description of experiment [6]: probe aLAP1 signal on lysate-treated microarray – cell lysate, small-molecule microarray, COS7 lysate, primary screen (AID 1124).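 Also: lysate comes from COS7 cells expressing LAP1 and is applied at 0.3 µg/mL; score merges spot fluorescence near 667 nm with signal-to-noise over triplicate slides.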 The settings on record: probe aLAP1, fluorescence, higher = more signal.
The next experiment concerns Sam68 (KHDRBS1). Nature of the experiment: compounds binding KHDRBS1 protein – biochemical, small-molecule microarray, 635 nm fluorescence, primary screen (AID 1125).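 Also: score merges 667 nm channel intensity with signal to noise over triplicate slides.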 The settings on record: higher = more signal.
Experiment [7] has as its system Chordin-like protein 2 (CHRDL2). Nature of the experiment: compounds binding chordin-like 2 – biochemical, small-molecule microarray, 635 nm fluorescence, primary screen (AID 1126).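 Also: printed compound slides probed with Chrdl2 protein at 4 µg/mL for 1 h at 4 C; score merges 667 nm emission intensity with signal to noise over three replicate slides.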 As to conditions: fluorescence 635 nm, higher = more signal.
The target of experiment [8] is Concanavalin-A (Canavalia ensiformis) (UniProt P02866). Nature of the experiment: compounds binding concanavalin A lectin – biochemical, small-molecule microarray, Alexa647 label, 635 nm, artefact control for SMM control protein annotation, primary screen (AID 1127).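 Also: z combines 667 nm emission intensity with signal-to-noise across three replicate slides.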 The settings on record: ConA-A647 binding fluorescence, higher = more signal.

Each structure is given as a SMILES string. Active and inactive are the calls of the source.

Chain of Concanavalin-A (Canavalia ensiformis) (P02866 whole entry, looked up): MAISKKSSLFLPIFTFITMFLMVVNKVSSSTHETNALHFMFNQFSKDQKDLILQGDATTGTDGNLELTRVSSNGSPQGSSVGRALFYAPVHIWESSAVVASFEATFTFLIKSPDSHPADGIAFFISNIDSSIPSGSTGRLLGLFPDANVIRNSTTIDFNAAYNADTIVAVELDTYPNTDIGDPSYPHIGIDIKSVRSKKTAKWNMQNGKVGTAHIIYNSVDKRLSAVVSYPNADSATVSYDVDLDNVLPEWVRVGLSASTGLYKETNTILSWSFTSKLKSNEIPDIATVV
Chain of Albumin (Bos taurus) (P02769 whole entry, looked up): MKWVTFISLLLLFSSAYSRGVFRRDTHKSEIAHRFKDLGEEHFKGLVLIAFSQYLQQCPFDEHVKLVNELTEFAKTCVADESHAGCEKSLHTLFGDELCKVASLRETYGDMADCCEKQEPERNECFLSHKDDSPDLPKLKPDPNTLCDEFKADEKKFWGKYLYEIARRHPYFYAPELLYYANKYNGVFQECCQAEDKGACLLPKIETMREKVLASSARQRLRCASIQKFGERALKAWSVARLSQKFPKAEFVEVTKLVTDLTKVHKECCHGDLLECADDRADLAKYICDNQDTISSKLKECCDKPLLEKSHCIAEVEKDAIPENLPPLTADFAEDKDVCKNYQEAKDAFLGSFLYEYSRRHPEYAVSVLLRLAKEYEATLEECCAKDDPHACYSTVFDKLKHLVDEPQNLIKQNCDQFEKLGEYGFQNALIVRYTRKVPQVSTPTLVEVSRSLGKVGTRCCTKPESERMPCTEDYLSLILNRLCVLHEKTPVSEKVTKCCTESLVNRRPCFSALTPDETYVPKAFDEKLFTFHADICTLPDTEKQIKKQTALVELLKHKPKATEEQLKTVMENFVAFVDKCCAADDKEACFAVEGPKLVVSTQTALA

For the molecule `COCCCNC(=O)[C@@]1(Cc2ccccc2N=[N+]=[N-])COC(c2ccc(OCCCO)cc2)=N1`, the composite z-score with Albumin (Bos taurus) is 0.538; in experiment [2] it was 0.125; in experiment [3], -0.0928; in experiment [4], 0.31; in experiment [5], 2.27; in experiment [6], 0.398. Besides, the results for the composite z-score (in the experiment with Sam68 (KHDRBS1); in [7]; in experiment [8]) were 1.05, -0.938 and 1.1, respectively. In addition, in experiment [1], the composite Z-score was 0.889 (inactive).
`O=C1NC(=O)C2C1C=CC(C(O)c1c(F)cccc1Cl)N2Nc1ccc(Cl)cc1Cl` (stereo not given): the composite z-score stood at 1.04 with Albumin (Bos taurus); 0.525 in [2]; 0.232 in [3]; 0.599 in [4]; 3.11 in experiment [5]; 1.12 in [6]. Also, the composite z-score is 0.79 in the experiment with Sam68 (KHDRBS1), -0.879 in [7] and 0.44 in [8]. Moreover, in experiment [1], the composite Z-score is 0.122 (inactive).
In the case of `CC=CC(O)C1C=CC2C(=O)N(c3ccccc3)C(=O)C2N1Nc1ccccc1F` (stereo not given), the composite z-score in the experiment with Albumin (Bos taurus) came to 0.245; in experiment [2], 0.541; in experiment [3], 0.468; in [4], 0.74; in [5], 2.08; in [6], 0.412. In addition, the figures for the composite z-score (with Sam68 (KHDRBS1); in [7]; in [8]) were 0.338, 0.295 and 0.0905, respectively. Also, in experiment [1], the composite Z-score was 1.48 (inactive).
`C=CCC(OC(C)=O)[C@@H]1[C@@H](N(Cc2cc3ccccc3o2)C(=O)Cc2ccc(F)cc2)c2cc(OCCCO)ccc2N1C(=O)c1ccc2ccccc2c1` (stereo not given in full): the composite z-score with Albumin (Bos taurus) was -0.379; in [2] it was -0.118; in experiment [3] it was -0.0904; in experiment [4] it was 0.31; in experiment [5], -0.234; in experiment [6], 0.0099. In addition, the composite z-score was -0.741 in the experiment on Sam68 (KHDRBS1), -0.173 in experiment [7] and -0.679 in experiment [8]. Besides, the composite Z-score in experiment [1] was 0.749 (inactive).
In the case of `CCOC(=O)C[C@H]1[C@H](OC(=O)c2ccc(C(=O)c3ccccc3)cc2)[C@@H](NC(=O)Cc2ccc(OC)cc2)c2cc(OCCCO)ccc2N1C(=O)c1ccccc1`, the composite z-score with Albumin (Bos taurus) was 0.585; in [2], 0.0203; in experiment [3], -0.0877; in experiment [4], 0.188; in [5], 0.409; in experiment [6] it was -0.0137. Also, the composite z-score with Sam68 (KHDRBS1) was 0.428; in experiment [7] it was -0.0656; in [8], 0.278. Moreover, the composite Z-score in experiment [1] is 0.324 (inactive).
As to `COC(=O)[C@H](Cc1ccccc1)N1CC(/C=C/C2CC2)=C[C@H]1[C@H](O)Cc1ccccc1`, the composite z-score was 0.59 with Albumin (Bos taurus); -0.095 in [2]; -0.14 in experiment [3]; 0.456 in experiment [4]; 0.726 in experiment [5]; 0.148 in experiment [6]. Besides, the composite z-score in the experiment with Sam68 (KHDRBS1) is 1.2; in [7], 0.732; in experiment [8], 0.981. Moreover, the composite Z-score in experiment [1] is -0.0662 (inactive).
Turning to `COc1ccc(-c2cc3c(c(CCc4ccccc4)n2)[Si](C(C)C)(C(C)C)OC3)cn1`, the composite z-score with Albumin (Bos taurus) was -0.0428; in [2], -0.152; in experiment [3], -0.169; in experiment [4], -0.173; in experiment [5], 0.132; in experiment [6], -0.376. Moreover, the composite z-score in the experiment with Sam68 (KHDRBS1) was -0.296; in experiment [7] it was 0.105; in experiment [8], -0.0689. Moreover, the composite Z-score in experiment [1] is 0.147 (inactive).
Turning to `O=C1O[C@H](c2ccccc2)[C@H](c2ccccc2)N2[C@H]1[C@@H](C(=O)O)[C@]1(C(=O)Nc3ccc(C#CC4=CCCCC4)cc31)[C@H]2c1ccc(O)cc1`, the composite z-score with Albumin (Bos taurus) was 0.562; in experiment [2] it was 0.0445; in [3], -0.105; in [4], 0.627; in experiment [5], 1.51; in experiment [6] it was 0.384. Also, the values for the composite z-score (in the experiment on Sam68 (KHDRBS1); in [7]; in experiment [8]) were 0.712, 0.285 and 0.997, respectively. In addition, the composite Z-score in experiment [1] is 0.235 (inactive).
As to `O=C1c2ccccc2[C@](Cc2ccccc2I)(C(=O)NCC(F)(F)F)[C@H](c2ccc(CO)cc2)N1C1CCCCC1`, the composite z-score with Albumin (Bos taurus) was 0.689; in [2], -0.0026; in [3] it was -0.0956; in experiment [4], 0.729; in [5], 2.31; in experiment [6] it was 0.326. The composite z-score came out at 1.31 with Sam68 (KHDRBS1), 0.227 in experiment [7] and 1.16 in experiment [8]. In addition, the composite Z-score in [1] is 0.328 (inactive).
As to `C=CCOC(=O)[C@H]1[C@@H]2C(=O)O[C@@H](c3ccccc3)[C@@H](c3ccccc3)N2[C@@H](c2ccc(OCCOC(=O)[C@@H]3C[C@@H]4C(=O)N[C@@H](CCCCN(C)C)C(=O)N4[C@@H]3c3ccc(O)cc3)cc2)[C@]12C(=O)Nc1ccccc12`, the composite z-score with Albumin (Bos taurus) is -0.568; in [2] it was 0.137; in [3] it was 0.0002; in experiment [4], 0.297; in [5], 2.58; in [6], 0.949. In addition, the composite z-score in the experiment with Sam68 (KHDRBS1) was found to be 1.31; in experiment [7], 1.44; in experiment [8] it was 1.14. Moreover, in [1], the composite Z-score was 0.685 (inactive).
Consider `[N-]=[N+]=Nc1ccccc1C[C@]1(C(=O)N2CCOCC2)N=C(c2ccc(OCCCO)cc2)O[C@H]1c1ccccc1`, for which the composite z-score was 0.806 with Albumin (Bos taurus); -0.0902 in experiment [2]; -0.204 in experiment [3]; 0.627 in [4]; 1.99 in experiment [5]; 0.221 in experiment [6]. The composite z-score with Sam68 (KHDRBS1) came to 1.36; in [7], 0.764; in [8], 1.15. In addition, in experiment [1], the composite Z-score is 0.339 (inactive).
Turning to `O=C1NC(=O)C2C1C=CC(C(O)CCc1ccccc1)N2Nc1ccc(Cl)cc1Cl` (stereo not given), the composite z-score with Albumin (Bos taurus) is 0.709; in [2] it was -0.142; in [3], 0.345; in experiment [4] it was 0.79; in experiment [5] it was 2.25; in [6] it was 0.925. Moreover, the composite z-score in the experiment on Sam68 (KHDRBS1) is 0.969; in [7], -1.3; in experiment [8], -0.0165. The composite Z-score in [1] was 0.118 (inactive).
In the case of `COC(=O)[C@@]1(Cc2ccc(OC)cc2)[C@H]2c3cc(C(=O)N(C)C)n(CCO)c3C[C@H]2CN1C(=O)c1ccccc1`, the composite z-score was 0.625 with Albumin (Bos taurus); -0.102 in experiment [2]; 0.257 in experiment [3]; 0.935 in [4]; 1.19 in experiment [5]; 0.971 in experiment [6]. Further, the composite z-score is -0.924 in the experiment on Sam68 (KHDRBS1), -0.784 in experiment [7] and 0.001 in experiment [8]. In addition, in experiment [1], the composite Z-score is 0.126 (inactive).
For the molecule `O=c1n(-c2ccccc2)c(=O)n2n1CC(COc1ccccc1)=C([C@H](O)CCc1ccccc1)[C@@H]2CO`, the composite z-score is -0.341 with Albumin (Bos taurus); -0.187 in experiment [2]; -0.0895 in experiment [3]; -0.241 in [4]; 0.277 in [5]; -0.408 in experiment [6]. The composite z-score with Sam68 (KHDRBS1) is -0.0362; in experiment [7] it was 0.315; in experiment [8], -0.352. For the same molecule, in [1], the composite Z-score was 0.11 (inactive).

(Values after PubChem BioAssay.)
